Experimental data published in ChEMBL document CHEMBL4513216, “Probing the Open Global Health Chemical Diversity Library for Multistage-Active Starting Points for Next-Generation Antimalarials” (ACS Infect Dis, 2020).
The whole screen tested about 65,000 compounds, of which about 2,100 (3.2%) showed an effect of 50% or more. The median lay at about -52%. Shown is part of a subset that was picked to be rich in strong results.

Test system: Plasmodium falciparum
Experiment: Screen against P. falciparum Asexual Blood Stage (ABS), at 5uM
Format: functional, Dd2
Conditions: tested at 5 uM

SMILES | INHIBITION [%]
c1cnc(N2CCCC3(CCN(Cc4ccsc4)C3)C2)nc1 (centres undefined) | 68.1
COc1cc(CN(CCCN(C)C)Cc2ccccn2)cc2c1OCO2 | 80.6
N#Cc1ccc(N2CCC(OC3CCOCC3)CC2)cc1Cl | -184
Cc1ccccc1CC(=O)N1C[C@@H](O)[C@H](N2CCOCC2)C1 | -16.5
CC(C)=CCN1C[C@@H]2CC[C@H]1CN(C(=O)Cc1c(C)[nH]c(C)nc1=O)C2 | -28.2
COc1cc(CNC(C)Cn2ccnc2)cc2c1OCCO2 (centres undefined) | -34
Cc1ccc(C(=O)N2C[C@@H]3OCCN(C(C)C)[C@@H]3C2)cn1 | -18.4
COCCN1CCO[C@@H]2CN(Cc3ccccn3)C[C@@H]2C1 | -86.9
Fc1ccc(CN2CCCC(c3cc4ncccc4[nH]3)C2)cc1 (centres undefined) | 82.3
COc1cc(C(C)NCc2ncccc2C)ccc1SC(F)F (centres undefined) | 75.7
Cc1cccc(CN2C[C@@H](NC(=O)C3CC3)[C@H]3OCCC[C@H]32)n1 | -83.3
Cc1cc(C(F)(F)F)cc(=O)n1CCn1cc(Cl)cn1 | 18.5
Cc1ccc(S(=O)(=O)N2C[C@@H]3CCN[C@@H]3C2)cc1 | 4.39
CN(Cc1ccco1)[C@@H]1CN(Cc2ccsc2)C[C@@H]2CCCO[C@@H]21 | 76
Cc1ccc(CNCc2cccc3cccnc23)c(OC2CCOC2)c1 (centres undefined) | 85.4
Cc1ccc(N2C[C@@H]3CN(Cc4csc(C)n4)CCO[C@@H]3C2)nn1 | -106
CCCNCc1ccc(-c2cc(N)nc3[nH]ccc23)cc1 | 72.3
O=S(=O)(c1ccccc1)N1C[C@@H]2CCN[C@@H]2C1 | 24.4
Cc1noc(C)c1CN1C[C@@H]2CC(F)(F)C[C@@H]2C1 | -59.4
COCCN1C[C@@H]2COC[C@@H](CC(=O)NCc3cccnc3)[C@@H]2C1 | -108
Cc1occc1C(=O)N1CCN2C[C@H](Oc3cccnc3)C[C@H]2C1 | -23.4
CN1CCc2nc3c(c(N)c2C1)CCCN3C | -7.55
CCn1cc(CN2CCCC(COc3ccc(F)cc3)C2)cn1 (centres undefined) | 75.5
c1ccc(CN2CCN3C[C@H](Oc4cccnc4)C[C@H]3C2)nc1 | -10.5
CC(C)NC(=O)[C@H]1C[C@H]2NCCO[C@@H]2C1 | -33.9
Cc1sc2nc(CCN)nc(N(CCN(C)C)CC3CCCO3)c2c1C (centres undefined) | 70.2
CN(CCO)C[C@@H]1CN(Cc2ccccc2-c2ccccc2)C[C@@H]1CO | 87.6
CCO[C@@H]1CC[C@H]2[C@H]1OCCN2CC1CCC1 | -47.6
Cn1ncc2c(NC3CCSC3)nc(-c3ccncc3)nc21 (centres undefined) | 83.1
